# Reference: PubChem BioAssay (NCATS)
# Inconclusive results are not listed. Where a call stands in place of a potency, no number is given. The source made the active and inactive calls. The call rests on the fitted dose curve; in most records, active means well fitted inhibition curve with a large enough effect; inconclusive means small, poorly fitted or top-dose-only effect; inactive means flat fitted curve, though single readings scatter. Where a SMILES comes first, the peptide text is derived from it. [ ]: non-standard residue; d: D form. PhLac = O=C(O)[CH](O)Cc1ccccc1; NMeV = CN[CH](C(=O)O)C(C)C
# Target: Calcium and integrin-binding protein 1 (Homo sapiens) (UniProt Q99828)
# Sequence (Q99828 whole entry, looked up): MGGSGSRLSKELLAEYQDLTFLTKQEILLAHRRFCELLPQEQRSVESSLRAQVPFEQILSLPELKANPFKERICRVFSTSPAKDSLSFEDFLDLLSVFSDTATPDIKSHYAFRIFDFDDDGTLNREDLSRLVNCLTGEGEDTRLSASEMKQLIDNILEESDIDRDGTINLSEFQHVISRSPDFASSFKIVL
# Assay: Primary qHTS for Identification of Calcium Integrin Binding Protein 1 (CIB1) Competitor (AID 1508620);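 further: GST tagged CIB1 binding a fluorescein labelled alphaIIb integrin peptide tracer; top concentration of the series differs between compounds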
# Settings: CIB1-GST / FITC-alphaIIb peptide fluorescence polarization; series mostly up to 57.7 µM
# In short: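 CIB1-GST (1 uM final) and compound incubated 15 min at room temperature before adding FITC-alphaIIb peptide tracer (100 nM final). Competition for binding read by fluorescence polarization (ex 480, em 540) after another 15 min at room temperature.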
SMILES,Potency,"activity change, negative = inhibition"
CC1(C)CC[C@]2(C(=O)O)CC[C@]3(C)C(=CCC4[C@@]5(C)CC[C@H](O[C@@H]6O[C@H](C(=O)O)[C@@H](O)[C@H](O)[C@H]6O)C(C)(CO)C5CC[C@]43C)C2C1 (some centres undefined),inactive,–
COc1cc(CC(COC2OC(CO)C(O)C(O)C2O)c2cc(/C=C/CO)cc(OC)c2O)ccc1O (centres undefined),inactive,–
COCC(=O)N1CCc2cc(-c3csc(NC(=O)c4cc(OC)cc(OC)c4)n3)ccc21,inactive,–
CC(C)C(C(=O)N1CCCC1C(=O)O)N(C)C(=O)C(O)Cc1ccccc1 (centres undefined) (H-[PhLac]-[NMeV]-Pro-OH; configuration not given here),inactive,–
COc1ccccc1[C@@H]1C2=C(CC(C)(C)CC2=O)Nc2n[nH]c(C(F)(F)F)c21,inactive,–
CC1[C@@H](O)[C@@H](O)C2[C@]3(C)C(C[C@H]4OC(=O)[C@H](O)[C@]1(O)[C@@]24C)C(C)(O)C[C@H](O)[C@H]3O (some centres undefined),inactive,–
C=C1C[C@]23C[C@H]1CC[C@H]2[C@@]12C=C[C@H](O)[C@@](C)(C(=O)O1)[C@H]2[C@@H]3C(=O)O,inactive,–
CO[C@H]1C=C2C(CC[C@H](O[C@@H]3O[C@H](CO)[C@@H](O)[C@@H](O)[C@H]3O)C2(C)C)[C@]2(C)CC[C@]3(C)C([C@H](C)C(O)C(C=C(C)C)O[C@@H]4O[C@H](CO)[C@@H](O)[C@@H](O)[C@H]4O)CC[C@@]3(C)C12 (some centres undefined),inactive,–
C[C@@H]1O[C@@H](O[C@H]2[C@H](OC(=O)C34CCC5(C)C(=CCC6C7(C)CC(O)C(O[C@@H]8O[C@H](C(=O)O)[C@@H](O)[C@H](O)[C@H]8O)C(C)(C(=O)O)C7CCC65C)C3CC(C)(C)CC4O)O[C@H](C)[C@@H](O)[C@@H]2O)[C@H](O)[C@@H](O[C@@H]2OC[C@](O)(CO)[C@H]2O[C@@H]2O[C@H](CO)[C@@H](O)[C@H](O)[C@H]2O)[C@H]1O (some centres undefined),–,-1.08% [at 12.4 µM] (inactive)
CCOc1c2c(c(OCC)c3ccccc13)C(=O)N(c1ccc(CC(=O)NS(=O)(=O)c3ccccc3)cc1)C2,inactive,–
C[C@@H]1CCN(C(=O)CC#N)C[C@@H]1N(C)c1ncnc2[nH]ccc12,inactive,–
COC(=O)C[C@@H]1C(C(=O)O)=CO[C@@H](O[C@@H]2O[C@H](CO)[C@@H](O)[C@H](O)[C@H]2O)/C1=C\COC(=O)/C=C\c1ccccc1,inactive,–
COc1cc([C@H]2OC[C@]3(OC(C)=O)[C@@H](c4ccc(O[C@@H]5O[C@H](CO)[C@@H](O)[C@H](O)[C@H]5O)c(OC)c4)OC[C@H]23)ccc1O,inactive,–
C/C=C/C=C/C=C/C(=O)O[C@@H]1C=C(CO)C(O)(C(=O)O)[C@@]2(C)CCCC(C)(C)[C@H]12 (some centres undefined),inactive,–
C[C@@H]1O[C@@H](O[C@H]2[C@H](OC(=O)[C@]34CCC(C)(C)C[C@H]3C3=CCC5[C@@]6(C)C[C@H](O)[C@H](O[C@@H]7O[C@H](CO[C@@H]8OC[C@H](O)[C@H](O)[C@H]8O)[C@@H](O)[C@H](O)[C@H]7O)C(C)(C)C6CC[C@@]5(C)[C@]3(C)C[C@H]4O)OC[C@@H](O)[C@@H]2O)[C@H](O)[C@H](O[C@@H]2OC[C@](O)(CO)[C@H]2O)[C@H]1O[C@@H]1OC[C@H](O)[C@H](O[C@@H]2OC[C@@H](O)[C@H](O)[C@H]2O)[C@H]1O (some centres undefined),–,1.69% [at 12.4 µM] (inactive)
CCN[C@@H]1C[C@H](N)[C@@H](O[C@H]2OC(CN)=CC[C@H]2N)[C@H](O)[C@H]1O[C@H]1OC[C@](C)(O)[C@H](NC)[C@H]1O,inactive,–
C=C1CC[C@H]2[C@@H](/C=C(\C)C(=O)[C@@]3(OC(C)=O)C[C@H](C)[C@H](OC(C)=O)[C@@H]3[C@H]1OC(C)=O)C2(C)C,inactive,–
Cc1c(N2C(=O)c3ccc(C(=O)O)cc3C2=O)c(=O)n(-c2ccccc2)n1C,inactive,–
COc1ccc(C2=CC(=O)OC2Cc2ccc(O)cc2)c(O)c1 (centres undefined),inactive,–
CC1(C)CC(=O)N(CCCCN2CCN(c3ncccn3)CC2)C(=O)C1,inactive,–

SMILES,Potency,"activity change, negative = inhibition"
C[C@H]1[C@H](C)CC[C@]2(C(=O)O[C@@H]3O[C@H](CO)[C@@H](O)[C@H](O)[C@H]3O)CC[C@]3(C(=O)O)C(=CCC4[C@@]5(C)CC[C@H](O[C@@H]6O[C@H](CO)[C@@H](O)[C@H](O)[C@H]6O)C(C)(C)C5CC[C@]43C)[C@H]12 (some centres undefined),inactive,–
OC[C@H]1O[C@@H](n2cnc3c(NCc4ccc(O)cc4)ncnc32)[C@H](O)[C@@H]1O,inactive,–
C=C(C)C(=O)O[C@H]1C[C@@](C)(OC(C)=O)[C@@]2(O)CC[C@@](C)(O)[C@H](OC(C)=O)[C@@]23OC(=O)C(COC)=C13,inactive,–
CC[C@H]1OC(=O)[C@H](C)[C@@H](O[C@H]2C[C@@](C)(OC)[C@@H](O)[C@H](C)O2)[C@H](C)[C@@H](O[C@@H]2O[C@H](C)C[C@H](N(C)C)[C@H]2O)[C@@](C)(O)C[C@@H](C)[C@@H]2N[C@@H](COCCOC)OC([C@H]2C)[C@]1(C)O,inactive,–
C/C=C(\C)C(=O)O[C@H]1[C@H](O)[C@]2(COC(C)=O)[C@H](O)C[C@]3(C)C(=CCC4[C@@]5(C)CC[C@H](O[C@@H]6O[C@H](C(=O)O)[C@@H](O[C@@H]7O[C@H](CO)[C@@H](O)[C@H](O)[C@H]7O)[C@H](O)[C@H]6O[C@@H]6O[C@H](CO)[C@@H](O)[C@H](O)[C@H]6O)[C@](C)(CO)C5CC[C@]43C)[C@@H]2CC1(C)C (some centres undefined),inactive,–
CC1CC(O)CC(C)(C)C1(O)CCO (centres undefined),inactive,–
CN1CC[C@@H](NC(=O)Nc2ccc(C#N)cc2)C[C@@H]1c1nc2ccccc2[nH]1,inactive,–
C[C@]12C=CC(=O)C=C1CC[C@@H]1[C@@H]2[C@@H](O)C[C@@]2(C)[C@H]1CC[C@]2(O)C(=O)COC(=O)CCC(=O)O,inactive,–
C=CC1(C)CC(O)C2(CCC3C(C)(C(=O)O)CCCC3(C)C2=O)C1 (centres undefined),inactive,–
CC(C)(C)NCC(O)COc1cccc2c1CCCC2=O (centres undefined),inactive,–
O=C(O[C@H]1[C@@H]2C=CO[C@@H](O[C@@H]3O[C@H](CO)[C@@H](O)[C@H](O)[C@H]3O)[C@@H]2[C@@]2(CO)O[C@@H]12)c1ccc(O)cc1,inactive,–
Clc1ccc2c(c1)C1=NCCN1c1c(-c3noc(C4CC4)n3)ncn1-2,inactive,–
C1CCN2CC3C[C@@H](CN4CCCC[C@@H]34)[C@H]2C1,inactive,–
Cc1c(CN(C)C(=O)/C=C/c2cnc3c(c2)CCC(=O)N3)oc2ccccc12,inactive,–
C=C1C(OC(C)=O)C(=O)C2C(C)(C)C(OC(C)=O)CCC2(C)C1CC(OC(C)=O)/C(C)=C/COC(C)=O (centres undefined),inactive,–
CC1(C)NC2N(C1=O)c1ccccc1C2(O)CC(C(=O)O)n1cnc2ccccc2c1=O (centres undefined),inactive,–
C#Cc1cnc2[nH]c(=O)n(C(CC)CC)c2n1,inactive,–
C#C[C@]1(O)CC[C@H]2[C@@H]3CCC4=C/C(=N/O)CC[C@@H]4[C@H]3CC[C@@]21CC,inactive,–
COc1cc(/C=C/C(=O)OC2CC(OC(C)=O)C(OC(C)=O)C3C2CCC2C(=O)OC(c4ccoc4)CC23C)ccc1O[C@@H]1O[C@H](CO)[C@@H](O)[C@H](O)[C@H]1O (some centres undefined),inactive,–
